This passage reports outcome and Potency results from PubChem BioAssay (NCATS).

Unmarked numbers belong to inactive results. Inconclusive results are not listed. Active and inactive are the calls of the source. The call rests on the fitted dose curve; in most records, active means well fitted curve in the direction sought with a large enough effect; inconclusive means small, poorly fitted or top-dose-only effect, or another doubt; inactive means no such curve, though single readings can be large; an effect the other way counts as inactive or inconclusive.

The nature of assay [1]: HPAF-II 24hr Apoptosis Induction qHTS against the NCATS CANVASS Library (AID 1347356). In outline: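 Caspase-Glo 3/7 luminescence, read after 15 min room-temperature development, measures apoptosis in HPAF-II cells treated 24 h at 37 degrees C with an 11-point concentration series; 500 cells/well; doxorubicin control.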
Background: Quantitative high-throughput screening tests each substance at several concentrations.

Assay [2] can be described thus: HEK293 18hr Apoptosis Induction qHTS against the NCATS CANVASS Library (AID 1347357). In outline:
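HEK293 cells (500/well, DMEM + 10% FBS) treated with an 11-point series for 18 h at 37 degrees C. Caspase-3/7 activity read by Caspase-Glo luminescence after 15 min at room temperature.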

The nature of assay [3]: HEK293 24hr Apoptosis Induction qHTS against the NCATS CANVASS Library (AID 1347359). An outline of the steps: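 HEK293 cells (500/well, DMEM + 10% FBS) were exposed to compounds in an 11-point series for 24 hours at 37 degrees C, then caspase-3/7 activity was read by Caspase-Glo DEVD luciferase luminescence after 15 min.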
Assay [4] in a line: HPAF-II 18hr Apoptosis Induction qHTS against the NCATS CANVASS Library (AID 1347360). An outline of the steps: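 HPAF-II cells at 500/well were exposed for 18 h at 37 C to an 11-point compound series. Caspase-3/7 activity was read by Caspase-Glo luminescence after 15 min at RT.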
Assay [5] deals with NAD(P)H diaphorase (Clostridium kluyveri). Description: Diaphorse counterscreen qHTS: Assay Interference Panel against the NCATS CANVASS Library (AID 1347362). Further: potency means the concentration at half of the fitted maximal effect. In outline:
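Clostridium kluyveri diaphorase in PBS with 0.01% Tween-20 was preincubated 15 min at room temperature in the dark with compounds (11-point series). Resorufin fluorescence (ex 525/20, em 598/25) was read 5 min after adding resazurin/NADH.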
For orientation: A counterscreen serves to expose hits that act by an unwanted route or on another target.

In assay [6] the target is Luciferin 4-monooxygenase (Photinus pyralis) (UniProt P08659). Description: Firefly luciferase counterscreen qHTS: Assay Interference Panel against the NCATS CANVASS Library (AID 1347363). Further: series mostly up to about 57 µM. An outline of the steps: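 Purified P. pyralis luciferase was added to compounds (11-point series) preincubated 15 min at room temperature with substrate containing 0.013 mM D-luciferin and 0.013 mM ATP; luminescence was read after 5 min.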

Assay [7] can be described thus: qHTS for ATAD5 Agonist screened against the NCATS CANVASS Library (AID 1347367).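 Further: luciferase reporter driven by ATAD5 which rises upon DNA damage.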 An outline of the steps:
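Luciferase reporter under ATAD5 control, stably integrated in HEK293T cells (2000/well). Compounds (11 points) incubated 16 h at 37C; viability read first by CellTiter-Fluor, then luminescence reporting ATAD5 activation. MMS positive control.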

Assay [8] in a line: MCF7 Cancer Cell Toxicity qHTS against the NCATS CANVASS Library (AID 1347369). An outline of the steps:
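MCF7 cells (500/well) were exposed 72 h at 37 °C to compounds in an 11-point series. Viability was read as ATP content by CellTiterGlo luminescence.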

Assay [9] can be described thus: J3T Cancer Cell Toxicity qHTS against the NCATS CANVASS Library (AID 1347371). Further: potency means the concentration at half of the fitted maximal effect. In outline:
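Cytotoxicity read as CellTiterGlo ATP luminescence after 72 h incubation (37C, 5% CO2) of J3T canine glioma cells (500/well) with an 11-point compound series.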

Assay [10] concerns the target Nuclear receptor subfamily 1 group I member 3 (Homo sapiens) (UniProt Q14994). Description: qHTS for Constitutive Androstane Receptor (CAR) Antagonist screened against the NCATS CANVASS Library (AID 1347372).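 Further: cells stimulated with 50 nM CITCO agonist so inhibition reflects antagonism; luciferase from CYP2B6 promoter reporter driven by hCAR in HepG2 cells; series mostly up to about 46 µM.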 An outline of the steps:
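Cells were seeded and left 4hr to attach, then received compound at 11 concentrations and 50 nM CITCO. Following 24hr incubation, fluorescence viability and luciferase luminescence were read sequentially.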

The nature of assay [11]: 10-beta competent E. coli microbial cell viability qHTS against the NCATS CANVASS Library (AID 1347376). Further: series mostly up to about 46 µM. In outline:
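Read-out: BacTiter-Glo ATP luminescence, taken 20 min after reagent addition. Beforehand, 10-beta competent E. coli at 0.2 OD had been incubated overnight at 37C with compounds at 11 concentrations.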

A short description of assay [12]: qHTS for H2AX Agonists against the NCATS CANVASS Library (AID 1347378). In outline:
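CHO-K1 cells (1000/well, overnight at 37C) exposed to compounds at several concentrations for 3 hr at 37C, 0.76% DMSO final. Lysates read by TR-FRET (phospho-H2AX S139 Eu-cryptate antibody / H2AX-d2 antibody) after 24 hr at room temperature; 665/615 nm ratio.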

Assay [13] in a line: Inflammasome Signaling qHTS Counterscreen: IL-1-beta AlphaLISA counterscreen against the NCATS CANVASS Library (AID 1347381).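 Further: cell-free check with purified IL-1β in medium and no THP-1 cells; series mostly up to about 57 µM.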 In outline: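 Purified IL-1-beta (4 pg/well) + compound, 11-pt conc. series; acceptor beads 6 ug/mL + biotin-Ab 0.6 nM final, 1 h RT; SA-donor 24 ug/ml final, 30 min dark RT; read ex 680/em 615.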
Assay [14] can be described thus: Cytotoxicity qHTS for assessment of Hepg2 cells membrane integrity screened against the NCATS CANVASS Library (AID 1347387). In outline:
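Membrane damage quantified as fluorescent LDH-release signal (ex 560, em 590 nm) in HepG2 cells treated 5 hr at 37C. qHTS format, 11 concentrations spanning 0.59 nM - 46 uM final, cells plated at 2000 per well the night before.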

A short description of assay [15]: G06 Cancer Cell Toxicity qHTS against the NCATS CANVASS Library (AID 1347368). Further: nearly all actives have a fitted effect of over 60% in size. Further: potency means the concentration at half of the fitted maximal effect. An outline of the steps:
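Viability measured by CellTiterGlo ATP luminescence after 72 hr at 37C, 5% CO2. Canine G06 glioma cells plated at 500/well. Compounds tested as 11-point qHTS titrations.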

Assay [16] concerns the target Nuclear receptor subfamily 1 group I member 3 (Homo sapiens) (UniProt Q14994). Description: qHTS for Constitutive Androstane Receptor (CAR) Agonist screened against the NCATS CANVASS Library (AID 1347373).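 Further: every well also contained 1.5 µM PK11195 alongside the test compound.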 An outline of the steps:
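Agonist mode with 1.5uM PK11195 present: compounds for 24hr on HepG2-hCAR-CYP2B6 cells. CellTiter-Fluor fluorescence (ex 405, em 540 nm) gives viability; ONE-Glo luminescence reports CAR activation.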

Assay [17] can be described thus: KB-3-1 Cancer Cell Toxicity qHTS against the NCATS CANVASS Library (AID 1347366). Further: series mostly up to about 46 µM; nearly all actives have a fitted effect of over 75% in size. An outline of the steps:
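KB-3-1 cells (500/well) in DMEM with 10% FBS were exposed to compounds for 72 h at 37C. Viability was read by CellTiter-Glo luminescence.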

Assay [18] in a line: qHTS for ATAD5 Antagonist screened against the NCATS CANVASS Library (AID 1347370). Further: nearly all actives have a fitted effect of over 65% in size. Further: potency means the concentration at half of the fitted maximal effect. In outline: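 Compounds (11-point) co-dosed with 10 µM 5-FUrd for 16 h at 37 °C onto HEK293T-ATAD5 luciferase reporter cells. Viability measured by CellTiter-Fluor fluorescence, then ATAD5 reporter signal by luminescence.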
Assay [19] is described as follows: qHTS for Inflammasome Signaling Inhibitors: IL-1-beta AlphaLISA screen against the NCATS CANVASS Library (AID 1347379).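 Further: human THP-1 cells primed with LPS then triggered with ATP.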 An outline of the steps: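 Secreted IL-1B from human THP-1 cells quantified by AlphaLISA 16 hr after compound addition (final up to 57.5 uM). A 1 hr compound pretreatment preceded inflammasome activation with 250 ng/mL LPS plus 1.25 mM ATP (final).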

The nature of assay [20]: Viability qHTS for inhibitors of the SERCaMP assay screened against the NCATS CANVASS Library (AID 1347400). Further: series mostly up to about 92 µM; nearly all actives have a fitted effect of over 70% in size. In outline: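 CellTiter-Glo luminescence measured cytotoxicity after 48 h at 37C of compound treatment (11-point series). Cells were SH-SY5Y-GLuc SERCaMP MJH297 derivatives, seeded at 1000 per well 4 h beforehand.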

Chain of Luciferin 4-monooxygenase (Photinus pyralis) (P08659 whole entry, looked up): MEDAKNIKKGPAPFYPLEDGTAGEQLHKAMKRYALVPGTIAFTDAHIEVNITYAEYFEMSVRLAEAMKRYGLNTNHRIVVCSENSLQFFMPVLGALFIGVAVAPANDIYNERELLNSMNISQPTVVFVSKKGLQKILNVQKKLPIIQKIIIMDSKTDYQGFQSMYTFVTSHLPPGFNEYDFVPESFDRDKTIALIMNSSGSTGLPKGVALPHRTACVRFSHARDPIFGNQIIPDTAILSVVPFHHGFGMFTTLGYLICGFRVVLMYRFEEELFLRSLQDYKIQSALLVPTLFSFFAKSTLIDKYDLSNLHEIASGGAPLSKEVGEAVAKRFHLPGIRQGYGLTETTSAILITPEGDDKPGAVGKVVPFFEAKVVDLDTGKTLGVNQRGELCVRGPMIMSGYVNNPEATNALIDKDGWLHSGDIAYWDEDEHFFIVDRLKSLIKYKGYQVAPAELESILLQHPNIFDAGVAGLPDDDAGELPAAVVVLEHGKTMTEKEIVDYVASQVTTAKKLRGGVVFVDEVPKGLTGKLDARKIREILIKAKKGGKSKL
Chain of Nuclear receptor subfamily 1 group I member 3 (Homo sapiens) (Q14994 whole entry, looked up): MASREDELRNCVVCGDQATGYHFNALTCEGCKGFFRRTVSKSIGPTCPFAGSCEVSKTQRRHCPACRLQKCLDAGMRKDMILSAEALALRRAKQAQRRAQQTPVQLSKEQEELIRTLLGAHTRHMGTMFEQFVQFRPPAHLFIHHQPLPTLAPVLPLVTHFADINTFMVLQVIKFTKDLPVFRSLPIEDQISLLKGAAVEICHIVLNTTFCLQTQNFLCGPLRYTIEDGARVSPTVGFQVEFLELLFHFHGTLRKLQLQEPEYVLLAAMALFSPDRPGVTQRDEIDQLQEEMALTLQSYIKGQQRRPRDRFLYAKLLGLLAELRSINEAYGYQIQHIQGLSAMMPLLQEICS

Consider `C=C[C@@]1(C)CC[C@@H]([C@H](C)C(=O)/C=C/C(C)(C)O)O1`, for which the molecule was classed as inactive in assay [1], in assay [11], in assay [13] and in assay [14]. Moreover, the Potency result in assay [2], in assay [3], in [4], in assay [5], in assay [6] and in assay [7] was “inactive” each time. Further, the Potency entry in assay [8], in [10] and in [12] was “inactive” throughout. In [9], the Potency was 23.5 µM (active).
As for `CC[C@H]1[C@H](C)[C@H](c2cc(OC)c(OC)cc2OC)[C@@H](C)[C@H](c2cc(OC)c(OC)cc2OC)[C@@]12C=C(OC)C(=O)C=C2OC`, the result in assay [1], in assay [11], in assay [13] and in assay [14] was inactive. In addition, the Potency result in assay [4], in assay [6], in assay [7], in assay [8], in [9] and in [10] was “inactive” throughout. Further, the Potency result in assay [16] and in assay [12] was “inactive” in each case. For the same molecule, the Potency in assay [5] was 21.6 µM (active); in assay [15] it was 23.5 µM (active).
Regarding `C/C=C(/C)c1c(Cl)c(O)c(C)c2c1Oc1c(Cl)c(O)c(Cl)c(C)c1C(=O)O2`, the result in [1], in assay [11], in assay [13] and in [14] was inactive. In addition, the Potency entry in [2], in assay [3], in assay [4], in assay [5], in assay [6] and in assay [17] was “inactive” throughout. Moreover, the Potency result in [7], in assay [15], in [8], in assay [18], in assay [10] and in [16] was “inactive” throughout. For the same molecule, the Potency result in [12], in assay [19] and in assay [20] was “inactive” each time.
As for `C=C(C)CC[C@H](Cc1c(O)cc(O)c2c1O[C@H](c1ccc(O)cc1)CC2=O)C(=C)C`, the molecule was called inactive in assay [1], in assay [11], in [13] and in assay [14]. In addition, the Potency entry in [2], in assay [3], in [4], in assay [5], in [6] and in assay [7] was “inactive” in each case. Also, the Potency result in [15], in [8], in assay [10], in assay [12], in [19] and in assay [20] was “inactive” throughout. Besides, in [18], the Potency is 23.4 µM (active).
Turning to `C=C1CC[C@@H](Br)C(C)(C)[C@]12CC=C(C)C(=O)C2`, the result in [1], in assay [11], in assay [13] and in assay [14] was inactive. Moreover, the Potency result in assay [2], in assay [3], in assay [4], in assay [5], in [6] and in assay [17] was “inactive” throughout. In addition, the Potency result in [7], in [15], in assay [8], in [18], in [9] and in assay [10] was “inactive” in each case. Moreover, the Potency result in assay [12], in assay [19] and in assay [20] was “inactive” in each case.
For the molecule `C/C=C(/C)c1c(Cl)c(OC)c(C)c2c1Oc1c(Cl)c(O)c(Cl)c(C)c1C(=O)O2`, the result in [1], in [11], in assay [13] and in assay [14] was inactive. For the same molecule, the Potency result in assay [2], in [3], in assay [4], in assay [6], in assay [17] and in assay [7] was “inactive” throughout. Further, the Potency entry in [15], in assay [10], in assay [16], in assay [12], in assay [19] and in [20] was “inactive” throughout.
